Experimental findings from the supplement of paper PMC10981050 are described below.

Where a name gives a salt, the structure may show the parent alone.

In one assay the test system is MARIMO. Briefly: cell viability relative to vehicle control; higher = less cytotoxic. The following applies: 10 µM; SRSF2 genotype: SRSF2 P95H/wt. Put shortly:
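Screening covered the Selleck bioactive, kinase and epigenetic probe libraries, less identity-inconsistent compounds, on CRISPR-edited mutant clones and isogenic wild-type clones of four leukaemia lines. Cells, at 2000 per well in 50 µL medium, received a single 10 µM acoustically dispensed dose. After 48 h the supernatant was removed and CellTiter-Glo luminescence was read. Viability was analysed in Genedata Screener as percent of the on-plate vehicle control.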
As a reminder, the cell viability is a read-out of living cells in per cent, often relative to untreated cells. On to `C[C@@H]1O[C@@H](OC[C@H]2O[C@@H](Oc3c(-c4ccc(O)c(O)c4)oc4cc(O)cc(O)c4c3=O)[C@H](O)[C@@H](O)[C@@H]2O)[C@H](O)[C@H](O)[C@H]1O` [Rutin (Rutoside)], for which the cell viability was determined as 108%.
On the same count and under the same terms, as for `CC(C)(F)C[C@H](N[C@@H](c1ccc(-c2ccc(S(C)(=O)=O)cc2)cc1)C(F)(F)F)C(=O)NC1(C#N)CC1` [Odanacatib (MK 0822)], the figure is 94.5%; as for `CCCCCCCCCCCCCCCc1cccc(O)c1C(=O)O` [Anacardic Acid], 81.7%.
In the case of `Cc1ccc(NC(=O)Nc2cc(C(F)(F)F)ccc2F)cc1Nc1ccc2c(c1)NC(=O)/C2=C\c1ccc[nH]1`, the cell viability came to 84.4%.
For the compound `COc1ccc(/C=C/C(=O)C2(C(=O)/C=C/c3ccc(OC)c(OC)c3)CCCCC2)cc1OC`, the cell viability was determined as 2.25%.
On to `Cc1ccc(C)c(OCCCC(C)(C)C(=O)O)c1` [Gemfibrozil (Lopid)], for which the cell viability turned out to be 107%.
As for `NC(=O)c1cccc(-c2cccc(OC(=O)NC3CCCCC3)c2)c1`, the cell viability stood at 95%.
`NC(=O)c1noc([C@H](CCCC2CCCCC2)CC(=O)NO)n1`: the cell viability amounted to 61.7%.
On to `COC(=O)Nc1nc2cc([S+]([O-])c3ccccc3)ccc2[nH]1` (stereo not given) [Oxfendazole], for which the cell viability was 55.2%.
The same measure, in the same setting: next, `Cc1cnc(C(=O)NCCc2ccc(S(=O)(=O)NC(=O)NC3CCCCC3)cc2)cn1` [Glipizide (Glucotrol)]: 90.9%; `CC(C)c1nc(N(C)S(C)(=O)=O)nc(-c2ccc(F)cc2)c1/C=C/[C@@H](O)C[C@@H](O)CC(=O)O` [Rosuvastatin Calcium]: 94.8%.
The same measure, in the same setting: as for `COc1ccc(-c2coc3cc(O)ccc3c2=O)cc1` [Formononetin (Formononetol)], the figure is 82.4%; as for `COc1ccc(OC)c(C2C(C#N)=C(N)Oc3n[nH]c(-c4ccc5ccccc5c4)c32)c1` (stereo not given), 98.9%.
In the case of `CCN1C(=O)CNc2ncc(-c3ccc(-c4nc[nH]n4)nc3C)nc21`, the cell viability stood at 27.5%.
As for `CN(C)c1ccc2nc3c(C(=O)O)cc(=O)c(O)c-3oc2c1` [Gallocyanine], the cell viability is 82.6%.

Staying with this assay, now noted: 10 µM; SRSF2 genotype: SRSF2 wt/wt.
For the compound `C#Cc1cccc(Nc2ncnc3cc(OCCOC)c(OCCO)cc23)c1` [OSI-420 (Desmethyl Erlotinib)], the cell viability turned out to be 49.5%.
On to `O=C(O)Cc1ccccc1Nc1c(Cl)cccc1Cl` [Diclofenac Sodium], for which the cell viability amounted to 110%.
On the same count and under the same terms, next, `CC[C@H](C)C(=O)O[C@H]1C[C@@H](C)C=C2C=C[C@H](C)[C@H](CC[C@@H]3C[C@@H](O)CC(=O)O3)[C@H]21` [Lovastatin (Mevacor)]: 68.5%; `Clc1ccc2c(c1)CCc1cccnc1C2=C1CCNCC1` [Desloratadine]: 83.5%.
Regarding `CNCCCC12CCC(c3ccccc31)c1ccccc12` [Maprotiline hydrochloride], the cell viability amounted to 71.2%.
For the compound `NC(=O)OCC(COC(N)=O)c1ccccc1` [Felbamate], the cell viability was 100%.
On to `CCN(CC)CCOCCOC(=O)C1(c2ccccc2)CCCC1` [Pentoxyverine Citrate], for which the cell viability is 104%.
With `Cn1cc(C2=C(c3ccc(Cl)cc3Cl)C(=O)NC2=O)c2ccccc21`, the cell viability was 105%.
Consider `Clc1ccc(C(Cn2ccnc2)OCc2ccc(Sc3ccccc3)cc2)c(Cl)c1` (stereo not given) [Fenticonazole nitrate], for which the cell viability was 78%.
Still for that read-out and setting: as for `CC1(C)CCC(CN2CCN(c3ccc(C(=O)NS(=O)(=O)c4ccc(NCC5CCOCC5)c([N+](=O)[O-])c4)c(Oc4cnc5[nH]ccc5c4)c3)CC2)=C(c2ccc(Cl)cc2)C1` [Venetoclax (ABT-199, GDC-0199)], the figure is 6.31%; as for `C[N+]1(C)CCCC1C(=O)[O-]` (stereo not given) [Stachydrine], 100%.
In the case of `CC1(C)[C@@H](O[C@H]2O[C@H](C(=O)O)[C@@H](O)[C@H](O)[C@H]2O[C@@H]2O[C@H](C(=O)O)[C@@H](O)[C@H](O)[C@H]2O)CC[C@]2(C)[C@H]3C(=O)C=C4[C@@H]5C[C@@](C)(C(=O)O)CC[C@]5(C)CC[C@@]4(C)[C@]3(C)CC[C@@H]12` [Dipotassium glycyrrhizinate], the cell viability was found to be 112%.
Turning to `C[C@H](NC(=O)CCc1nc2ccccc2c(=O)[nH]1)c1ccccc1`, the cell viability was 100%.
Regarding `N#CC(=Cc1cn(-c2ccccc2)c2ccccc12)C(=O)O`, the cell viability turned out to be 94.5%.
Regarding `COc1cc2nc(N3CCN(C(=O)C4CCCO4)CC3)nc(N)c2cc1OC` (stereo not given) [Terazosin HCl], the cell viability was 102%.
With `C[C@@H]1CC(=O)NN=C1c1ccc(NN=C(C#N)C#N)cc1` [Levosimendan], the cell viability was determined as 86%.
Consider `Cn1c(-c2ccccc2C(F)(F)F)nnc1C12CCC(c3noc(C4CC(F)(F)C4)n3)(CC1)CC2`, for which the cell viability came out at 99.8%.
For `CCCCCCCCCCCCCCCC(=O)OCC(O)C1OC(=O)C(O)=C1O` [L-Ascorbyl 6-palmitate], the cell viability is 121%.
As to `OC[C@H]1O[C@@H](Oc2ccc(O)cc2)[C@H](O)[C@@H](O)[C@@H]1O` [Arbutin (Uva, p-Arbutin)], the cell viability amounted to 104%.
As for `CC[C@H](C)C(=O)O[C@H]1C[C@H](O)C=C2C=C[C@H](C)[C@H](CC[C@@H](O)C[C@@H](O)CC(=O)O)[C@H]21` [Pravastatin sodium], the cell viability was found to be 103%.
On to `C[C@H]1CNC(=O)c2cnn3ccc(nc23)N[C@H](C)c2cc(F)ccc2O1`, for which the cell viability was found to be 51.6%.
Still for that read-out and setting: next, `COc1cc2c(cc1OC(C)C)[C@H](c1ccc(Cl)cc1)N(c1ccc(N(C)C[C@H]3CC[C@H](N4CCN(C)C(=O)C4)CC3)cc1)C(=O)C2`: 71.8%.
Same read-out and setting: next, `CSCC[C@H](NC(=O)[C@H](CC(C)C)NC(=O)[C@H](Cc1c[nH]c2ccccc12)NC(=O)[C@H](CCC(N)=O)NC(=O)[C@@H](NC(=O)[C@H](Cc1ccccc1)NC(=O)[C@H](CC(=O)O)NC(=O)[C@H](CCC(N)=O)NC(=O)[C@H](C)NC(=O)[C@H](CCCNC(=N)N)NC(=O)[C@H](CCCNC(=N)N)NC(=O)[C@H](CO)NC(=O)[C@H](CC(=O)O)NC(=O)[C@H](CC(C)C)NC(=O)[C@H](Cc1ccc(O)cc1)NC(=O)[C@H](CCCCN)NC(=O)[C@H](CO)NC(=O)[C@H](Cc1ccc(O)cc1)NC(=O)[C@H](CC(=O)O)NC(=O)[C@H](CO)NC(=O)[C@@H](NC(=O)[C@H](Cc1ccccc1)NC(=O)[C@@H](NC(=O)CNC(=O)[C@H](CCC(N)=O)NC(=O)[C@H](CO)NC(=O)[C@@H](N)Cc1cnc[nH]1)[C@@H](C)O)[C@@H](C)O)C(C)C)C(=O)N[C@@H](CC(N)=O)C(=O)N[C@H](C(=O)O)[C@@H](C)O` [Glucagon HCl]: 104%.
For `CC(=O)O[C@]1(C)CC[C@@]23C[C@H]1C(C)(C)[C@@H]2CC[C@H]3C` [Cedryl acetate], the cell viability came out at 117%.
With `OC(CN1CCN(c2cccc(Cl)c2)CC1)C(c1ccccc1)c1ccccc1` (stereo not given), the cell viability worked out at 90.6%.
On the same count and under the same terms, as for `C[C@@H]1O[C@@H](OC[C@H]2O[C@@H](Oc3c(-c4ccc(O)c(O)c4)oc4cc(O)cc(O)c4c3=O)[C@H](O)[C@@H](O)[C@@H]2O)[C@H](O)[C@H](O)[C@H]1O` [Rutin (Rutoside)], the figure is 106%; as for `CC(C)(F)C[C@H](N[C@@H](c1ccc(-c2ccc(S(C)(=O)=O)cc2)cc1)C(F)(F)F)C(=O)NC1(C#N)CC1` [Odanacatib (MK 0822)], 102%; as for `CCCCCCCCCCCCCCCc1cccc(O)c1C(=O)O` [Anacardic Acid], 86.7%.
As for `Cc1ccc(NC(=O)Nc2cc(C(F)(F)F)ccc2F)cc1Nc1ccc2c(c1)NC(=O)/C2=C\c1ccc[nH]1`, the cell viability is 92.2%.
`COc1ccc(/C=C/C(=O)C2(C(=O)/C=C/c3ccc(OC)c(OC)c3)CCCCC2)cc1OC`: the cell viability came out at 2.73%.
In the case of `Cc1ccc(C)c(OCCCC(C)(C)C(=O)O)c1` [Gemfibrozil (Lopid)], the cell viability is 106%.
As to `NC(=O)c1cccc(-c2cccc(OC(=O)NC3CCCCC3)c2)c1`, the cell viability came to 92.4%.
Regarding `NC(=O)c1noc([C@H](CCCC2CCCCC2)CC(=O)NO)n1`, the cell viability is 68.3%.
Regarding `COC(=O)Nc1nc2cc([S+]([O-])c3ccccc3)ccc2[nH]1` (stereo not given) [Oxfendazole], the cell viability is 49.4%.
For `Cc1cnc(C(=O)NCCc2ccc(S(=O)(=O)NC(=O)NC3CCCCC3)cc2)cn1` [Glipizide (Glucotrol)], the cell viability came out at 104%.
Take `CC(C)c1nc(N(C)S(C)(=O)=O)nc(-c2ccc(F)cc2)c1/C=C/[C@@H](O)C[C@@H](O)CC(=O)O` [Rosuvastatin Calcium]: the cell viability turned out to be 96.5%.
`COc1ccc(-c2coc3cc(O)ccc3c2=O)cc1` [Formononetin (Formononetol)]: the cell viability was 91.4%.
`COc1ccc(OC)c(C2C(C#N)=C(N)Oc3n[nH]c(-c4ccc5ccccc5c4)c32)c1` (stereo not given): the cell viability was found to be 99%.
Still for that read-out and setting: next, `CCN1C(=O)CNc2ncc(-c3ccc(-c4nc[nH]n4)nc3C)nc21`: 27.6%; `CN(C)c1ccc2nc3c(C(=O)O)cc(=O)c(O)c-3oc2c1` [Gallocyanine]: 87.4%.
